# Results as given in the supplement of paper PMC4723716.
# ± gives the uncertainty stated by the source. The full ranking holds about 9,900 compounds; the median of “viability index relative to DMSO control” is about 1, and the lowest 2% start at about 0.85. The entries come from a sample that favours the lowest values as a whole.
# Tested on: Plasmodium falciparum NF54 stage V gametocytes
# Assay: viability index relative to DMSO control (fraction); higher = less gametocyte killing
# Settings: 2.5 µM, incubation time: 72 h
# Summary of the method: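 P. falciparum NF54 stage V gametocytes (serum-free medium, 0.75% gametocytemia, 1.25% hematocrit) were exposed to compound at 2.5 µM for 72 hr at 37°C under low oxygen, then stained with MitoTracker Red CMXRos and saponin for one to two hours. Red particles of 20–70 µm2 in one field per well were counted, and the viability index is that count scaled to the plate mean of solvent-only wells.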
# [1] = library set: Broad Institute DOS
# [2] = library set: Broad Institute Blood Stage
Structure (SMILES),viability index [1],viability index [2]
C[C@@H]1CN([C@H](C)CO)C(=O)Cc2cc(NC(=O)c3ccncc3)ccc2O[C@H]1CN(C)C(=O)Nc1ccc(F)cc1,0.944 ± 0.12,–
COc1ccccc1CN1C[C@@H](C)[C@H](OC)CN(C)C(=O)c2ccc(NC(=O)Nc3ccccc3OC)cc2OC[C@H]1C,–,0.855 ± 0.025
C[C@@H]1CN([C@@H](C)CO)C(=O)c2c(c3ccccc3n2C)-c2ccccc2CO[C@@H]1CN(C)C(=O)Nc1ccccc1C(F)(F)F,0.955 ± 0.039,–
CC(C)CC#Cc1ccc([C@@H]2[C@H]3CN(C(=O)Nc4ccccc4)CCCCN3[C@H]2CO)cc1,0.542 ± 0.086,–
C[C@@H]1CCCCO[C@@H](CN(C)C(=O)CCC(F)(F)F)[C@H](C)CN([C@@H](C)CO)C(=O)c2cc(NC(=O)C3CCCCC3)ccc2O1,1.13 ± 0.072,–
CCCC#Cc1ccc2c(c1)O[C@H](CN(C)Cc1ccccn1)[C@@H](C)CN([C@@H](C)CO)S2(=O)=O,1.02 ± 0.084,–
CO[C@H]1CC[C@@H]2CCOc3c(C#N)cccc3C(=O)N(C)C[C@H](OC)[C@@H](C)C(=O)N(C)C[C@@H]1O2,1.01 ± 0.033,–
C[C@H]1CN([C@@H](C)CO)C(=O)c2ccccc2-c2ccccc2CO[C@H]1CN(C)C(=O)Nc1ccc(-c2ccccc2)cc1,0.724 ± 0.14,–
COc1ccc(NC(=O)N(C)C[C@@H]2Oc3c(NC(=O)CCCCCC(=O)Nc4ccccc4N)cccc3C(=O)N([C@H](C)CO)C[C@H]2C)cc1,0.893 ± 0.012,–
C[C@@H]1CN([C@@H](C)CO)C(=O)c2cccc(NC(=O)c3ccc(-c4nccs4)cc3)c2O[C@@H]1CN(C)C(=O)Nc1cccc2ccccc12,–,0.784 ± 0.023
COc1cccc(C#Cc2ccc([C@H]3[C@@H](CO)N4C(=O)CN(C(=O)Cc5cccnc5)C[C@H]34)cc2)c1,0.804 ± 0.11,–
Cc1cccc(S(=O)(=O)N2CC[C@H]3[C@H](CO)Nc4ccc(-c5ccccc5F)cc4[C@H]32)c1,1.08 ± 0.023,–
C[C@@H]1CN([C@@H](C)CO)C(=O)c2cc(NC(=O)C3CCCCC3)ccc2O[C@@H](C)CCCCO[C@H]1CN(C)C(=O)CCC(F)(F)F,1.07 ± 0.071,–
O=S(=O)(c1ccc(F)cc1)N1C[C@@H]2N[C@H](C1)[C@@H]2c1ccc(/C=C/c2ccccc2)cc1,0.78 ± 0.029,–
CC(C)NC(=O)Nc1cccc2c1O[C@H](CN(C)C(=O)Nc1ccccc1)[C@@H](C)CN([C@@H](C)CO)C2=O,1.09 ± 0.07,–
COCC(=O)N1CC[C@@]2(CC1)CN(Cc1ccccc1Cl)[C@H](CO)c1[nH]c3cc(OC)ccc3c21,1.023 ± 0.0089,–
CO[C@@H](CN(C)C(=O)c1cc(Cl)cc(Cl)c1)[C@@H](C)CN(C(=O)Nc1ccc(F)cc1)[C@@H](C)CO,1.04 ± 0.018,–
O=C(Cc1cccnc1)N1CC(=O)N2[C@H](CO)[C@@H](c3ccc(C#CC4CCCCC4)cc3)[C@@H]2C1,1.07 ± 0.032,–
CN1C(=O)c2cc(NC(=O)Nc3ccc(Cl)cc3)ccc2OC[C@H]2O[C@@H](CC(=O)NCCN3CCCCC3)CC[C@H]21,1.01 ± 0.025,–
C[C@@H]1CN([C@@H](C)CO)C(=O)c2ccccc2-c2ccccc2CO[C@H]1CN(C)C(=O)Nc1cccc(Cl)c1Cl,0.72 ± 0.16,–
CC(C)(C)[S@](=O)N1Cc2cc(C(=O)NCc3ccccn3)nc(-c3cccc(-c4ccccc4F)c3)c2[C@@H]1CCO,0.955 ± 0.08,–

Structure (SMILES),viability index [1],viability index [2]
C[C@H](CO)N1C[C@H](C)[C@@H](CN(C)C)OCc2ccccc2-c2c(n(C)c3ccccc23)C1=O,1.04 ± 0.08,–
CN(C)CC(=O)N1[C@H](C#N)[C@@H](c2ccc(C#CC3CCCCC3)cc2)[C@H]1CO,1.05 ± 0.039,–
C[C@@H]1CCCCO[C@H](CN(C)Cc2ccc(C(=O)O)cc2)[C@@H](C)CN([C@@H](C)CO)C(=O)c2cc(N(C)C)ccc2O1,1.07 ± 0.11,–
CCCC#Cc1ccc2c(c1)O[C@H](CN(C)Cc1ccccn1)[C@H](C)CN([C@@H](C)CO)S2(=O)=O,0.847 ± 0.015,–
O=C(O)[C@H]1[C@H](CO)[C@H]2Cn3c(ccc(C4=CCCCC4)c3=O)[C@H]2N1Cc1ccc2c(c1)OCO2,1.01 ± 0.026,–
C[C@H]1CN([C@@H](C)CO)C(=O)c2cc(NC(=O)Nc3cccc4ccccc34)ccc2O[C@@H]1CN(C)S(=O)(=O)c1cccs1,1.06 ± 0.026,–
C[C@@H]1CN([C@@H](C)CO)S(=O)(=O)c2ccc(C#Cc3cccc(F)c3)cc2O[C@@H]1CN(C)S(=O)(=O)c1cn(C)cn1,0.9512 ± 0.0018,–
C[C@@H]1CCn2cc(nn2)COC[C@H](C)NC1=O,1.06 ± 0.018,–
C[C@@H]1CN([C@H](C)CO)C(=O)c2ccccc2-c2ccccc2CO[C@@H]1CN(C)Cc1cccc2c1OCCCO2,0.941 ± 0.019,–
CO[C@H](CN(C)S(=O)(=O)c1ccc(C)cc1)[C@H](C)CN(C(=O)Nc1ccccc1F)[C@H](C)CO,1.06 ± 0.026,–
O=C(C1CCC1)N1C[C@@H]2N[C@H](C1)[C@@H]2c1ccc(-c2cncnc2)cc1,1.115 ± 0.0039,–
O=C(Cc1cccnc1)N1CC(=O)N2[C@H](C1)[C@@H](c1ccc(/C=C/c3ccccc3)cc1)[C@@H]2CO,1 ± 0.029,–
CO[C@H]1CN(C)C(=O)c2cc(NC(=O)NC(C)C)ccc2OC[C@@H](C)N(C(=O)CN(C)C)C[C@H]1C,1.03 ± 0.043,–
COCC(=O)N1C[C@@]2(C1)CN(Cc1ccc3OCOc3c1)[C@H](CO)c1c2c2ccc(OC)cc2n1C,0.938 ± 0.068,–
COc1cccc(-c2ccccc2[C@@H]2[C@H](C#N)N(C(=O)c3ccccn3)[C@H]2CO)c1,1.1 ± 0.072,–
C[C@H](CO)N1C[C@H](C)[C@H](CN(C)Cc2ccc(C(=O)Nc3ccccc3N)cc2)OCc2cnnn2CCCC1=O,0.953 ± 0.042,–
C[C@H]1CCCCO[C@H](CN(C)S(=O)(=O)c2ccc(F)cc2)[C@@H](C)CN([C@@H](C)CO)C(=O)c2cc(N(C)C)ccc2O1,1.09 ± 0.17,–
COc1ccc2c3c([C@@H](CO)NC[C@]33CN(CC4CCOCC4)C3)n(C)c2c1,1.07 ± 0.029,–
N#C[C@H]1[C@@H](c2ccccc2-c2ccc(F)cc2)[C@@H](CO)N1C(=O)Cc1cccnc1,1.15 ± 0.046,–
COCC(=O)N1CC[C@@]2(CC1)CN([C@@H](CO)c1c2c2ccc(OC)cc2n1C)C(=O)c1ccccn1,1.02 ± 0.1,–
Cc1ccc(S(=O)(=O)Nc2ccc3c(c2)C(=O)N(C)[C@@H]2CC[C@H](CC(=O)NCCc4ccncc4)O[C@H]2CO3)cc1,1.04 ± 0.026,–

Structure (SMILES),viability index [1],viability index [2]
Cc1noc(C)c1S(=O)(=O)N(C)C[C@H]1OCCCC[C@@H](C)Oc2ccc(N(C)C)cc2C(=O)N([C@H](C)CO)C[C@@H]1C,1.02 ± 0.029,–
O=C(C1CCOCC1)N1CC(=O)N2[C@H](C1)[C@H](c1ccc(C#CC3CCCCC3)cc1)[C@@H]2CO,1.03 ± 0.018,–
C[C@H](CO)N1C[C@H](C)[C@H](CN(C)Cc2ccc(-c3ccccc3)cc2)Oc2c(NS(C)(=O)=O)cccc2C1=O,0.827 ± 0.011,–
COCC(=O)Nc1ccc2c(c1)[C@@H]1C[C@@H](CC(=O)NCc3ccc4c(c3)OCO4)O[C@@H](CO)[C@@H]1O2,1.01 ± 0.047,–
COc1ccc2c3c([C@@H](CO)N(C[C@]33CN(Cc4ccccc4F)C3)C(=O)Nc3ccc(F)cc3)n(C)c2c1,0.791 ± 0.066,–
N#C[C@H]1[C@@H](c2ccccc2-c2ccccc2F)[C@@H](CO)N1C(=O)c1cccc(F)c1,1.16 ± 0.25,–
O=C(C[C@@H]1CC[C@@H](NS(=O)(=O)c2ccc(F)cc2)[C@H](CO)O1)N1CCN(c2ccccc2)CC1,1.05 ± 0.087,–
COc1ccc2c3c([nH]c2c1)[C@H](CO)N(C[C@]31CCN(CC1)C(=O)Nc1ccc(F)cc1F)C(C)=O,0.748 ± 0.035,–
O=C(Cc1ccccc1)N1CC(=O)N2[C@H](CO)[C@H](c3ccc(C#Cc4ccccc4)cc3)[C@H]2C1,–,0.728 ± 0.097
C[C@H]1CN([C@@H](C)CO)C(=O)c2ccccc2-c2ccccc2CO[C@H]1CN(C)C(=O)Nc1cccc(Cl)c1Cl,0.9208 ± 0.0078,–
COc1ccc(-c2ccc([C@H]3[C@H]4CNC[C@@H]3N4S(=O)(=O)c3cn(C)cn3)cc2)cc1,1.0563 ± 0.00097,–
O=C(C[C@@H]1CC[C@@H]2[C@H](COC[C@@H](O)CN2C(=O)Nc2cccc(F)c2)O1)NCCCN1CCOCC1,1.12 ± 0.081,–
Cc1noc(C)c1S(=O)(=O)N(C)C[C@@H]1Oc2c(NC(=O)c3ccc(-c4nccs4)cc3)cccc2C(=O)N([C@H](C)CO)C[C@@H]1C,0.978 ± 0.068,–
COc1ccc(CNC(=O)C[C@H]2CC[C@H](NC(=O)CN(C)C)[C@@H](CO)O2)cc1,1.1 ± 0.008,–
COc1ccc(S(=O)(=O)N(C)C[C@H]2OCCCC[C@@H](C)Oc3ccc(NC(=O)Cc4ccccc4)cc3C(=O)N([C@@H](C)CO)C[C@@H]2C)cc1,1.07 ± 0.17,–
C[C@@H]1CN([C@H](C)CO)C(=O)c2ccccc2-c2ccccc2CO[C@@H]1CN(C)C(=O)c1cc(Cl)cc(Cl)c1,0.8517 ± 0.003,–
C[C@H]1CN([C@@H](C)CO)C(=O)c2cc(N(C)C)ccc2O[C@@H]1CN(C)CC1CCCCC1,1.01 ± 0.12,–
O=C(C[C@H]1C[C@H]2c3cc(NS(=O)(=O)c4ccc(F)cc4)ccc3O[C@H]2[C@H](CO)O1)N1CCc2ccccc2C1,0.861 ± 0.059,–
O=C(C[C@H]1CC[C@@H]2[C@H](COC[C@@H](O)CN2CCc2ccccc2)O1)NCCCN1CCOCC1,1.07 ± 0.054,–
O=C(C[C@@H]1CC[C@@H]2[C@H](COC[C@H](O)CN2Cc2ccc(C(F)(F)F)cc2)O1)N1CCc2ccccc2C1,1.078 ± 0.0039,–
COC(=O)C[C@H]1CC[C@@H]2[C@H](COc3ccc(NC(=O)Nc4cccc(C#N)c4)cc3C(=O)N2C)O1,1.1 ± 0.091,–
